Source: PubChem BioAssay
DT40 TDP1 no CPT: qHTS for Inhibitors of human tyrosyl-DNA phosphodiesterase 1 (TDP1): qHTS in cells in absence of CPT | AID 686978, 2013 | DT40 Tdp1-/- hTDP1 cells, no CPT, ATP luminescence, 48 h | Potency, µM (highest dose often 46.2 µM), most hits filed as inhibitors | 420,000 tested, 15% active; also: nearly all actives have a fitted effect of over 55% in size
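Luminescent ATP content (CellTiter-Glo) served as the growth readout. Knockout chicken DT40 cells expressing human TDP1 were exposed to compounds without camptothecin for a minimum 48 hr at 37 °C.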
uPA generation: inhibitors of cell surface uPA generation; AID 540303; 330,000 tested, 0.31% active; Potency, µM (doses to about 38.3 µM), usual class: inhibitors; cell surface uPA generation assay, qHTS; active = well fitted inhibition curve with a large enough effect; inconclusive = small, poorly fitted or top-dose-only effect; inactive = no such curve, though single readings can be large or run the other way; tested in mouse RAW 264.7 cells; also: nearly all actives have a fitted effect of over 55% in size
TDP1 cell CPT: DT40-hTDP1 cell growth loss with CPT; chicken DT40 Tdp1-/-;hTDP1 cells + 20 nM CPT, ATP luminescence, 48 h; Potency, µM (series often up to 46.2 µM), usual class: inhibitors; 420,000 tested, 12% active; AID 686979; also: nearly all actives have a fitted effect of over 55% in size
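Chicken DT40 Tdp1-/- cells complemented with human TDP1, 400 cells/well, exposed to compounds plus 20 nM camptothecin for at least 48 h at 37 C; viability read as ATP content by CellTiter-Glo luminescence.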
HT1080NT lethal: kills 2HG-producing HT-1080-NT fibrosarcoma cells; Potency, µM (top dose mostly 46.1 µM), hits mostly cytotoxic; HT-1080-NT fibrosarcoma viability, CellTiter-Glo ATP luminescence, 48 h; AID 686970; 360,000 tested, 1.6% active;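 also: NT is the 2HG producing partner of a matched IDH1 knockdown line; nearly all actives have a fitted effect of over 55% in size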
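Viability of the 2HG-overproducing fibrosarcoma line after 48 hours of compound exposure at 37 degrees C was determined by luminescence with CellTiter-Glo, and concentration-effect curves were then fitted and categorized.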
IL1B secr inh: inhibitors of inflammasome signaling (IL-1 beta secretion); THP-1 LPS/ATP IL-1B secretion, AlphaLISA, 16 h; active compounds read low; activity change, % at 57.5 µM; 360,000 tested, 4.7% active; AID 743279; in the data active = activity change below about -50%; inconclusive = mostly about -30% to -49%
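THP-1 cells pretreated 1 hr with compounds (up to 57.5 uM final), then stimulated with LPS (250 ng/mL final) plus ATP (1.25 mM final); secreted IL-1B measured by AlphaLISA after 16 hr, decreased signal indicating inhibition.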
HT1080 IDH1KD tx: kills HT-1080 cells with IDH1 knockdown. 360,000 tested, 2% active. HT-1080 IDH1 knockdown viability, ATP luminescence, 48 h. Potency, µM (highest dose often 46.1 µM), actives largely listed as cytotoxic. AID 686971
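Cytotoxicity counter-line: IDH1KD HT-1080, 48 h, CellTiter-Glo. Curves classed by r2, magnitude and activity.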
A number is an active result; – = inactive; ? = inconclusive; · = no result shown; [ ] = remark or other dose. In the library only some 19% were active in any assay of this set; here they are far more common. Unless noted, calls follow the shape of the dose curve; as a rule, active = well fitted curve in the direction sought with a large enough effect; inconclusive = small, poorly fitted or top-dose-only effect, or another doubt; inactive = no such curve, though single readings can be large; an effect the other way counts as inactive or inconclusive.

SMILES	DT40 TDP1 no CPT	uPA generation	TDP1 cell CPT	HT1080NT lethal	IL1B secr inh	HT1080 IDH1KD tx
Cc1cc2oc3c(c(=O)c2cc1C)C(c1cccc(Br)c1)N(Cc1ccco1)C3=O (stereo not drawn)	?	–	?	?	–	?
C[C@H](CO)N1C[C@H](C)[C@@H](CN(C)Cc2ccccc2C(=O)O)OCc2cnnn2CCCC1=O	–	·	–	–	–	–
CCOc1ccccc1CNc1ncnc2onc(-c3ccc(F)cc3)c12	23µM	·	16µM	·	·	·
CCCCN(CCCC)Cc1cc(=O)oc2ccccc12	?	·	–	–	–	–
CCOc1cc(C(=O)N(C)CC(=O)Nc2cccc(F)c2)ccc1OCC(=O)N1CCCCC1	?	–	–	–	–	–
COC(=O)c1cccc(C(=O)N2CCc3c(cnc(C)c3CNC(=O)c3ccsc3)C2)c1	–	·	–[9.04 µM]	·	·	·
CCNC(=O)C1(C)CCN(C(=O)c2cccc3ccccc23)C1 (stereo not drawn)	–	·	–	–	–	–
CCOC(=O)c1c(C)[nH]c(C)c1S(=O)(=O)NCCN1CCN(c2cc(Cl)ccc2C)CC1	13µM	–	?	?	-51	?
COc1ccc(Nc2nc(-c3cccs3)nc3ccccc23)cc1S(=O)(=O)N1CCOCC1	3.3µM	–	18µM	16µM	-66	?
CCCCCCN1C[C@@H](n2cc(C3CC3)nn2)[C@H](O)C[C@@H]1c1ccccc1	?	·	–	–	–	–
CC1=C(C(=O)OC2CCCCC2)C(c2ccc(N(C)C)cc2)NC(=O)N1 (stereo not drawn)	?	–	?	–	?	–
COc1ccc(S(=O)(=O)N(CCc2ccccc2)CC(=O)Nc2cccc(OC)c2)cc1	18.4µM	·	?	·	·	·
COc1cccc(CNc2ccc3c(c2)ncn3C(C)C)c1OC	?	?	?	–	–	–
CC(=O)Oc1ccc(-c2csc(Nc3ccccn3)n2)cc1	7.3µM	·	16µM	–	–	?
CCC(C)Cn1c(C)nc2ccccc21 (stereo not drawn)	10µM	–	?	–	–	–
CCN(c1ccccc1)S(=O)(=O)c1ccc(Cl)c(NC(=O)CN(C)C2CCN(C)CC2)c1	16µM	–	?	?	-55	23µM
C[C@@H]1CCCCO[C@H](CN(C)C(=O)Nc2ccc(C(F)(F)F)cc2)[C@@H](C)CN([C@H](C)CO)C(=O)c2cc(NC(=O)c3ccncc3)ccc2O1	14.6µM	·	20.6µM	–	–	–
O=C(c1ccc(F)cc1)C1CCN(C(=S)NCC2CCCO2)CC1 (stereo not drawn)	–	–	–	–	–	–
Cc1nnc(NC(=O)CSc2nc(C(C)C)nc3sc(C)c(C)c23)s1	8.2µM	–	?	–	–	–
Cc1ccc(NC(=O)c2nc(S(=O)(=O)Cc3ccccc3)ncc2Cl)cc1	0.92µM	–	1.5µM	18µM	-103	6.5µM
CC(CCC(C)[n+]1cccc(C#N)c1)[n+]1cccc(C#N)c1 (stereo not drawn)	–	·	–	·	·	·
CCOC(=O)c1ccc(NC(=O)CCc2c(C)nc3nc[nH]n3c2=O)cc1	–	·	–	·	·	·
O=C(NC1CCCCC1)C(c1ccco1)N(CCc1ccccc1)C(=O)C(F)(F)F (stereo not drawn)	23.1µM	–	23.1µM	–	–	–
Cc1ccc(NC(=O)CN2C=NS(=O)(=O)c3ccccc32)c(C)c1	–	·	–	·	·	·
CCc1cccc(NS(=O)(=O)c2ccc(-n3cccn3)cc2)c1	20.6µM	–	16.4µM	?	–	–
SMILES	DT40 TDP1 no CPT	uPA generation	TDP1 cell CPT	HT1080NT lethal	IL1B secr inh	HT1080 IDH1KD tx
C=CCNC(=S)N1CCC(C(=O)c2ccc(Cl)cc2)CC1	?	–	16.4µM	–	–	–
O=C(COc1ccc(Cl)cc1)OCCNC12CC3CC(CC(C3)C1)C2	–	·	–	·	·	·
Cc1ccc(S(=O)(=O)N2C[C@H]3C(=O)C[C@@H](c4ccc(Cl)cc4)N(S(=O)(=O)c4ccc(C)cc4)[C@H]3C[C@H]2c2cccc3ccccc23)cc1	–	·	–	?	–	–
COc1ccc(OC)c(CN2C(=O)CSCC2(C)C(=O)NC(C)C)c1 (stereo not drawn)	–	·	–	–	–	–
CC(C)c1ccc(OCC(=O)Nc2ccccc2C(=O)N2CCOCC2)cc1	?	–	?	–	–	–
COc1cccc(Nc2nc(C(C)N)cs2)n1 (stereo not drawn)	?	·	13µM	?	–	–
Cc1ccc(-c2n[nH]c3c2C(c2ccccc2)N(c2ccc(C(=O)O)cc2)C3=O)cc1 (stereo not drawn)	–	–	–	–	–	–
Cc1ccc(OCCn2cc(C=O)c3ccccc32)cc1	?	–	?	–	–	–
COc1ccc(-n2nnnc2C2CCN(S(=O)(=O)c3ccc(C(C)(C)C)cc3)CC2)cc1	–	·	–	·	·	·
COc1ccccc1C1CC(=O)Oc2cc(C)c(Cl)c(C)c21 (stereo not drawn)	–	–	–	–	–	–
CN1C(=O)C(O)(CC(=O)/C=C\c2ccc3c(c2)OCO3)c2ccccc21 (stereo not drawn)	?	–	?	?	-101	?
CCOC(=O)CCC(NC(=O)c1ccc(Nc2nc3ccccc3nc2C(=O)OCC)cc1)C(=O)OCC (stereo not drawn)	7.31µM	–	10.3µM	–	–	–
CC(=O)NC(c1ccc(C(C)C)cc1)c1c(O)ccc2ccccc12 (stereo not drawn)	?	–	–	?	-74.9	?
COc1ccc(NC(=O)C(NS(=O)(=O)c2cccc3nsnc23)c2ccccc2)cc1 (stereo not drawn)	–	·	–	·	·	·
Cn1nc(-c2ccc(C(=O)N3CCN(Cc4ccccc4)CC3)cc2)c2ccccc2c1=O	18µM	–	23µM	–	–	–
O=C1CCCN1CCCNS(=O)(=O)c1ccc(F)cc1F	–	–	–	–	–	–
CC(=O)C(=Nc1cccc(Cl)c1)NNc1ccccc1C	14.6µM	–	?	–	–	–
O=C(NCc1ccc2c(c1)OCO2)c1ccc2c(c1)N(Cc1cccc(Cl)c1)C(=O)c1ccccc1S2=O (stereo not drawn)	–	·	–	·	·	·
Cc1cc(Sc2ncnc(N)c2[N+](=O)[O-])ncn1	0.92µM	·	0.29µM	13µM	-100	7.3µM
CN(C)N1C(N)=C(C#N)C(c2ccsc2)C2=C1CCCC2=O (stereo not drawn)	–	–	–	–	–	–
Cc1cc(C)cc(NC(=O)Nc2ccc3c(c2)N(C)C(=O)CS3)c1	?	–	?	–	-50	–
CCCOc1ccc(C(=O)Nc2ccc(Cl)c(-c3nc4ncccc4o3)c2)cc1	10.3µM	·	23.1µM	·	·	·
O=C1C(Cc2ccccc2)NC(=S)N1Cc1ccccc1 (stereo not drawn)	–	–	–	–	–	–
Cc1ccc(NC(=O)c2ccc(Cn3cc(Br)cn3)o2)cc1	21µM	–	?	–	–	–
COc1ccc(-c2noc(CN(C(=O)COc3cc(C)c(Br)c(C)c3)C(C)C)n2)cc1	23.1µM	·	18.4µM	·	·	·
Cc1cc2occ(CC(=O)N(C)CC(=O)Nc3ccc(F)cc3)c2cc1C	?	–	11.6µM	–	?	–
COc1ccc(CC(=O)Nc2ccc3nc(Nc4ccc(OC)cc4)cc(C)c3c2)cc1	23.1µM	·	?	·	·	·
CC(C)=CCC1C(=O)N(c2ccccc2)N(c2ccccc2)C1=O	3.76µM	·	3.76µM	·	·	·
